According to PubChem BioAssay (NCI):
This is part of a sample that, as a whole, favours compounds with a hit. Of some 83,000 tested, about 20% had one in any assay.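 Treatment: one concentration, 48 hours, 96-well format. Scoring: percent growth, with anything below 10 considered active.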 Calls of active or inactive are those of the source.

Assays:
Experiment in all cases: NCI-60 one-dose screen, 48 h (100 = growth as untreated, 0 = no growth, -100 = all killed)
Conditions in all cases: 10 µM unless noted
[1] = test system: HCT-15 colon
[2] = test system: HT29 colon
[3] = test system: SNB-75 CNS
[4] = test system: SNB-19 CNS
[5] = test system: U251 CNS
[6] = test system: PC-3 prostate
[7] = test system: SK-MEL-5 melanoma
[8] = test system: UACC-62 melanoma
[9] = test system: LOX IMVI melanoma
[10] = test system: SK-MEL-28 melanoma

Measured: growth

NC(=O)c1cc(I)ccc1NC(=O)/C=C/c1ccccc1
inactive: [1] 24.5% | [2] 22.1% | [3] 30.1% | [4] 27.3% | [5] 21.8% | [6] 15.4% | [7] 24.5% | [8] 64.9% | [9] 35.1% | [10] 12%

COC(=O)CC[C@@H]1O[C@@H](c2cccc(C(F)(F)F)c2)[C@@H](O)[C@H]1O
inactive: [1] 101% | [2] 97.8% | [3] 92.5% | [4] 107% | [5] 102% | [6] 97.8% | [7] 98% | [8] 104% | [9] 97.4% | [10] 105%

COc1ccc(CNc2c3ccccc3nc3ccccc23)cc1
inactive: [1] 22% | [2] 19.3% | [3] 61.8% | [4] 34% | [5] 36.5% | [6] 34% | [7] 62.2% | [9] 20.9% | [10] 79.6%

CCCCCCCCCc1ccc(OCCOCCOCCOCCOCCOCCOCCOCCOCCO)cc1
inactive: [1] 10.4% | [2] 15.2% | [3] 36.6% | [4] 28.6% | [5] 16.4% | [8] 11.7% | [10] 34.4%
active: [6] 9.37% | [7] -77.3% | [9] 7.91%

Cc1ccc(Nn2c(SCC(=O)Nc3nc(-c4ccccc4)cs3)nc(C)c2C)cc1
active: [7] -66.7%
inactive: [1] 67.2% | [2] 56.1% | [3] 24.4% | [4] 74.3% | [5] 49.3% | [6] 71.8% | [8] 51.8% | [9] 51.9% | [10] 82.8%

C=C1C(=O)O[C@H]2[C@H]1CC/C(COC(=O)/C=C\C(=O)NCc1ccc(Cn3c(=O)sn(CCI)c3=O)cc1)=C\CC[C@@]1(C)O[C@@H]21
inactive: [1] 15.6% | [2] 26.3% | [3] 99.1% | [4] 99% | [5] 70% | [6] 69% | [7] 101% | [9] 14% | [10] 40.4%

Cn1c(=O)cc2c3c(c(NCCCO)ccc31)C(=O)c1ccccc1-2
inactive: [1] 39.5% | [2] 23.1% | [3] 39.3% | [4] 47.3% | [5] 37.5% | [6] 45.2% | [7] 40.2% | [9] 26.6% | [10] 71.4%

COC12C=C/C(=C(/C(=O)OCc3ccncc3)C(=O)CCCCCCCCC3(OC)C=C/C(=C(/C(=O)OCc4ccncc4)C(=O)CCCCCCCC1)O3)O2
active: [1] -57.7% | [2] 1.11% | [3] -57.2% | [4] 7.98% | [5] -50.1% | [6] -35% | [7] -84.5% | [9] -63.9% | [10] -61.1%

CCN(CC)Cc1cc(C=C2C(=O)NC(=S)NC2=O)cc(OC)c1O
inactive: [1] 105% | [2] 108% | [3] 99.1% | [4] 98.6% | [5] 98.6% | [6] 102% | [7] 106% | [8] 96.5% | [9] 105% | [10] 107%

C=C(C)[C@@H]1CC[C@]2(C(=O)O)CC[C@]3(C)[C@H](CC[C@@H]4[C@@]5(C)CCC(NC(=O)c6cccc(OC(C)=O)c6OC(C)=O)C(C)(C)[C@@H]5CC[C@]43C)[C@@H]12 (stereo partly specified)
active: [1] 6.94% | [2] 8.01% | [5] 9.78% | [7] -81.7% | [9] -74.1%
inactive: [3] 12.5% | [4] 26% | [6] 17.6% | [10] 12%

NC(=O)c1c(NC(=O)c2ccc3ccccc3c2)sc2c1CCC(=O)C2
inactive: [1] 42.1% | [2] 55.2% | [3] 40.3% | [4] 46.3% | [5] 22.9% | [6] 16.6% | [7] 99.7% | [8] 42% | [9] 37.5% | [10] 97.1%

O=C(CN1C(=O)S/C(=C\c2ccccc2)C1=O)Nc1ncc(Cc2ccccc2Cl)s1
inactive: [1] 92.3% | [2] 109% | [3] 81.9% | [4] 101% | [5] 95% | [6] 79% | [7] 98.2% | [9] 87.9% | [10] 119%

COc1ccc(C(C)=O)cc1S(=O)(=O)Nc1c(N)nc(SC)[nH]c1=O
inactive: [1] 100% | [2] 104% | [3] 98.2% | [4] 109% | [5] 111% | [6] 104% | [7] 100% | [9] 96.3%

O=C(Nc1nc2cc(C(=O)N3CCN(C(c4ccccc4)c4ccccc4)CC3)ccc2o1)c1ccc(NC2CCCCC2)c([N+](=O)[O-])c1
inactive: [1] 35.1% | [2] 62.2% | [3] 71.7% | [4] 48.3% | [5] 32.5% | [6] 53.9% | [7] 49.7% | [8] 45.8% | [9] 45.5% | [10] 66.5%

C=C1CC[C@@H]2[C@](C)(COC(C)=O)[C@H](OC(C)=O)CC[C@@]2(C)[C@@H]1CC(Nc1ccc(S(=O)(=O)Nc2ncccn2)cc1)C1=CCOC1=O (stereo partly specified)
active: [1] -51.4% | [2] -48.6% | [5] -19% | [8] 3.93% | [9] -79.8% | [10] -17.7%
inactive: [3] 25.6% | [4] 36.7% | [6] 15.1% | [7] 24.1%

CN(C)CC(C)(C)C(=O)/C=C/c1ccccc1
active: [1] -47.6% [25 µM] | [2] -16.7% [25 µM] | [3] -13.7% [25 µM] | [4] -1% [25 µM] | [5] -41.5% [25 µM] | [6] -34.4% [25 µM] | [7] -86.8% [25 µM] | [9] -84.8% [25 µM] | [10] -61.6% [25 µM]

CCOC(=O)C1=C(c2ccccc2)N=C2SC=C(c3ccc(Cl)cc3)N2C1c1ccc(Br)cc1 (stereo unspecified)
inactive: [1] 80.8% | [2] 82.2% | [3] 81.7% | [4] 85.4% | [5] 85.8% | [6] 40.6% | [7] 67.7% | [8] 67.7% | [9] 84.8% | [10] 98.3%

Oc1ccc(Cl)cc1/C=N\NC(=S)N/N=C/c1cc(Cl)ccc1O
active: [7] -32.6%
inactive: [1] 23% | [2] 33.9% | [3] 77.7% | [4] 39.8% | [5] 25.9% | [6] 25.8% | [9] 15.7% | [10] 58.4%

COc1cc(/C=C2/C=C(c3ccccc3)N(CCc3ccc(S(N)(=O)=O)cc3)C2=O)cc(OC)c1OC
inactive: [1] 100% | [2] 94.7% | [3] 71.9% | [4] 101% | [5] 87% | [6] 44.2% | [7] 90.7% | [8] 89.6% | [9] 101% | [10] 119%

COc1ccc(C2=C(Br)C(=O)c3nc(C)ccc3C2=O)cc1
inactive: [1] 93.1% | [2] 110% | [3] 93.8% | [4] 94.9% | [5] 94% | [6] 80% | [7] 91.6% | [9] 95.4% | [10] 107%

CCN(CC)CC(O)COc1c(Br)c(Br)c(Br)c2c1OC(C)(C)C2 (stereo unspecified)
active: [7] -78.9%
inactive: [1] 97.3% | [2] 18.9% | [3] 91.3% | [4] 73.4% | [5] 85.6% | [6] 78.1% | [9] 52.9%

COc1ccc(-c2nc3cc(C(=O)NCc4ccccc4)ccc3n2C2CCCCC2)cc1
inactive: [1] 10% | [2] 28.1% | [3] 64.3% | [4] 98.2% | [5] 68.2% | [6] 85.3% | [7] 38.6% | [8] 91% | [9] 53.9% | [10] 92.7%

Nc1ncc(-c2ccc3ncnc(Nc4cccc(Cl)c4)c3c2)cn1
inactive: [1] 38.8% | [2] 40% | [3] 49.8% | [4] 59.4% | [5] 43.6% | [6] 36.1% | [7] 64.8% | [8] 50.6% | [9] 44.8% | [10] 63.8%

COc1cc(C2CC(c3ccc(Nc4nc(Nc5ccc(Cl)cc5)nc(Nc5ccc(Cl)cc5)n4)cc3)=NN2C(C)=O)cc(OC)c1OC (stereo unspecified)
inactive: [1] 88.9% | [2] 97.2% | [3] 106% | [4] 102% | [5] 93.6% | [6] 89.9% | [7] 81.3% | [9] 105% | [10] 119%
